Test results as given in PubChem BioAssay.

assay: osmotic lysis modulators in infected erythrocytes, primary screen, PSAC antagonist project, cell-based, P. falciparum Indochina, OD700, 3 h (AID 1156); settings: higher = more signal, called active from +8 up or from −8 down

z-score, inactive:
CCOC(=O)C[C@H]1[C@H](OC(=O)Cc2ccc3c(c2)OCO3)[C@@H](NC(=O)c2ccc3ccccc3n2)c2cc(OCCCO)ccc2N1C(=O)c1ccccc1 -0.576
COc1ccc([Si](C)(C)[C@@H]2[C@@H](CC(=O)N(CCO)Cc3ccccc3)O[C@]3(C(=O)N(Cc4cccc(N5CCCCC5=O)c4)c4ccccc43)[C@H]2C)cc1 0.422
C=C[C@@H](OC)[C@H](OC(=O)Nc1ccc(OC)cc1)c1ccc(O)c(F)c1 0.241
CCCCCC1=C2CNC(C)(C(=O)OC)C=C2C(C)C1=O (configuration not stated) 0.777
O=C1NC(=O)C2C1C=CC(C(O)c1ccco1)N2Nc1ccc(Cl)cc1Cl (configuration not stated) 0.331
CCC#CCN(Cc1ccccc1Br)[C@H](/C=C/C1CC1)[C@@H](O)Cc1ccccc1 -0.239
COc1ccc([Si](C)(C)[C@@H]2[C@@H](CC(=O)N3Cc4ccccc4C[C@H]3CO)O[C@]3(C(=O)N(Cc4ccc(N5C(=O)c6cccc7cccc5c67)cc4)c4ccccc43)[C@H]2C)cc1 -0.149
[N-]=[N+]=Nc1ccccc1C[C@@]1(C(=O)NCCN2CCOCC2)N=C(c2ccc(OCCCO)cc2)O[C@@H]1c1ccccc1N=[N+]=[N-] 2.72
CC1=C2[C@@H](CCc3ccccc3)OB(O)C[C@@H]2[C@@H]2C(=O)N(Cc3ccccc3)C(=O)[C@@H]2C1 -0.633
CC1CC/C=C\[C@H]2OC34C=CCN(Cc5ccccc5)C(=O)[C@H]3N(C(CO)C(C)C)C(=O)[C@@H]4C2C(=O)O1 (some centres not stated) 0.97
COc1cccc(C)c1NC(=O)O[C@H]1[C@H](OC(=O)Nc2ccc3c(c2)OCO3)[C@@H](OC(=O)Nc2ccc3c(c2)OCO3)[C@@H](OC)O[C@@H]1CO 0.579
Cc1ccccc1C(O)C1C=CC2C(=O)NC(=O)C2N1Nc1ccccn1 (configuration not stated) -0.0205
CCCCC(=C=CC[C@H](O)c1ccc(OCCO)cc1)CCO 1.06
CC(c1ccccc1)C(O)C1C=CC2C(=O)N(C)C(=O)C2N1Nc1ccccc1 (configuration not stated) -0.0204
C=CCC(OC(C)=O)[C@@H]1[C@@H](N(Cc2ccc(-c3cccc(C(F)(F)F)c3)o2)C(=O)Cc2ccc(OC)cc2)c2cc(OCCCO)ccc2N1C(=O)c1ccc(-c2ccccc2)cc1 (some centres not stated) 1.81
Cc1ccc(S[C@]2(C(=O)NC(C)C)CC(=O)N(Cc3cc(C(F)(F)F)cc(C(F)(F)F)c3)[C@@H]2c2ccc(CO)cc2)cc1 0.497
CCOC(=O)C[C@H]1[C@H](OC(=O)c2cc3ccccc3oc2=O)[C@@H](NC(=O)CC(C)C)c2cc(OCCCO)ccc2N1C(=O)c1ccc2ccccc2n1 0.609
COc1ccc(CCNC(=O)[C@@]2(c3ccc([N+](=O)[O-])cc3)CC(=O)N(C3CCCCC3)[C@@H]2c2ccc(CO)cc2)cc1 1.03
C[C@@H]1NC(=O)[C@@H](Cc2ccccc2)NC(=O)[C@@]23C(=O)N[C@@H](Cc4ccccc4)C2[C@H](C)[C@@]2(C)O[C@H]2C3/C=C/C/C=C\CNC1=O (some centres not stated) 0.638
CCC1=C2CN(Cc3ccccc3)[C@@H](C(=O)Cc3ccccc3)C2C=CCC1 (some centres not stated) 0.564
N#Cc1ccc(NN2C(C(O)c3ccc(Br)cc3)C=CC3C(=O)N(c4ccccc4)C(=O)C32)cc1 (configuration not stated) 0.419
OCCCC1=CC(c2ccc(CN3CCCC3)cc2)N(Cc2cc3c(cc2Br)OCO3)CC1 (configuration not stated) 0.795
O=C(O)[C@@H]1C[C@@H]2C(=O)N3CCC[C@H]3C(=O)N2[C@@H]1c1ccc(O)cc1 -3.21
CC(C)[Si]1(C(C)C)OCc2cc(-c3ccc(-c4ccc(Cl)c(Cl)c4)o3)nc(-c3ccccc3)c21 0.6
COc1ccc([Si](C)(C)[C@@H]2[C@@H](CCO)O[C@]3(C(=O)N(Cc4ccccc4)c4ccc(N5C(=O)c6cccc7cccc5c67)cc43)[C@H]2C)cc1 0.504
C=C[C@H](C)[C@H](OC(=O)Nc1ccc(SC)cc1)c1ccc(OCCO)cc1 1.91
CCOC(=O)C[C@H]1[C@H](OC(=O)c2cc3ccccc3oc2=O)[C@@H](NC(=O)c2ccc3ccccc3n2)c2cc(OCCCO)ccc2N1C(=O)Cc1ccc(OC)cc1 0.635
